Data on 41 compounds can be found in PubChem BioAssay AID1332 (Southern Research Institute, 2008).

In brackets after ≈: the same amount, converted by molar mass. The campaign covered roughly 1,100 compounds. About 170 (15%) were called active. How the calls were made is not given here. A selection follows.

A short description of this experiment: Confirmatory growth inhibition assay, mycobacterium tuberculosis h37rv, with cytotoxicity (AID 1332).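 On CC50: Vero cells exposed to compounds for 72 hours.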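 On IC50: bacteria incubated 7 days before adding Alamar blue readout reagent.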 The note with it: M. tuberculosis H37Rv growth inhibition; CC50: measured here: Vero cell cytotoxicity; IC50: measured here: IC50 H37Rv replicates.
Take `COc1ccc([C@@H]2CC(=O)c3c(O)cc(O)cc3O2)cc1O`: the IC50 was > 20 µg/mL and the result was inactive.

In the case of `COC1=CC(=O)C[C@@H](C)[C@]12Oc1c(Cl)c(OC)cc(OC)c1C2=O`, the CC50 is > 6 µg/mL, the IC50 was > 20 µg/mL and the result was inactive.

On to `Cc1[nH]ccc2c1[nH]c1cc(=O)ccc12`, for which the CC50 was > 6 µg/mL, the IC50 is > 20 µg/mL and the compound was called inactive.

Consider `CCN1CCC[C@H]1CNC(=O)c1c(OC)ccc(Br)c1OC`, for which the concentration for half-maximal inhibition (IC50) is > 20 µg/mL and the outcome was inactive.

For `NC(=O)N/N=C/c1ccc([N+](=O)[O-])o1`, the CC50 was > 6 µg/mL, the half-maximal inhibitory concentration (IC50) is 11.5 µg/mL (≈ 58 µM) and the compound was classed as active.

In the case of `CC[C@H]1OC(=O)[C@H](C)[C@@H](O[C@H]2C[C@@](C)(OC)[C@@H](O)[C@H](C)O2)[C@H](C)[C@@H](O[C@@H]2O[C@H](C)C[C@H](N(C)C)[C@H]2O)[C@](C)(O)C[C@@H](C)[C@@H]2N[C@@H](COCCOC)O[C@H]([C@H]2C)[C@]1(C)O`, the 50% inhibitory concentration (IC50) was 1.33 µg/mL (≈ 1.59 µM) and the call was active.

Consider `CC[C@H]1CN2CCc3cc(OC)c(OC)cc3[C@@H]2C[C@@H]1C[C@H]1NCCc2cc(O)c(OC)cc21`, for which the CC50 was < 0.023 µg/mL, the IC50 is > 20 µg/mL and the compound was classed as inactive.

Take `CC(=O)N[C@@H](CC(=O)O)C(=O)O`: the IC50 is > 20 µg/mL and the compound was called inactive.

Consider `NC[C@@H]1O[C@H](O[C@H]2[C@@H](O)[C@H](O[C@@H]3[C@@H](O)[C@H](N)C[C@H](N)[C@H]3OC3O[C@H](CO)[C@@H](O)[C@H](O)[C@H]3N)O[C@@H]2CO)[C@H](N)[C@@H](O)[C@@H]1O` (stereo partly specified), for which the IC50 came to 19.8 µg/mL (≈ 32.1 µM) and the compound was called active.

`Cn1cnc([N+](=O)[O-])c1Sc1ncnc2nc[nH]c12`: the half-maximal cytotoxic concentration (CC50) is > 6 µg/mL, the 50% inhibitory concentration (IC50) stood at 13.1 µg/mL (≈ 47.2 µM) and the result was active.

In the case of `NC[C@H]1O[C@H](OC2[C@@H](N)C[C@@H](N)[C@H](O)[C@H]2O[C@@H]2O[C@H](CO)[C@@H](O)[C@H]2O)[C@H](N)[C@@H](O)[C@@H]1O` (stereo partly specified), the IC50 is > 20 µg/mL and the compound was called inactive.

Regarding `C[n+]1cccc(C(=O)[O-])c1`, the concentration for half-maximal inhibition (IC50) was > 20 µg/mL and the outcome was inactive.

Regarding `O=C(O)c1cccnc1`, the IC50 is > 20 µg/mL and the compound was called inactive.

As to `Cc1onc(-c2c(F)cccc2Cl)c1C(=O)N[C@@H]1C(=O)N2C(C(=O)O)C(C)(C)S[C@H]12` (stereo partly specified), the IC50 was > 20 µg/mL and the compound was classed as inactive.

For `CC(C)(C)CC(C)(C)c1ccc(OCOCCOCCO)c(Cc2cc(C(C)(C)CC(C)(C)C)cc(Cc3cc(C(C)(C)CC(C)(C)C)ccc3OCOCCOCCO)c2OCOCCOCCO)c1`, the IC50 was > 20 µg/mL and the call was inactive.

As to `COc1c2c(nc3ccccc13)OC(C(C)(O)CO)C2` (stereo unspecified), the half-inhibitory concentration (IC50) is > 20 µg/mL and the compound was called inactive.

For the compound `C[C@H](N)[C@H](O)c1cccc(O)c1`, the IC50 was > 20 µg/mL and the result was inactive.

For the compound `Fc1ccc([C@@H]2CCNC[C@H]2COc2ccc3c(c2)OCO3)cc1`, the CC50 is 4.88 µg/mL (≈ 14.8 µM), the IC50 was 13.1 µg/mL (≈ 39.7 µM) and the result was active.

In the case of `C[C@H]1[C@H]2CC[C@H]3[C@@H]4CC=C5C[C@@H](N(C)C)CC[C@]5(C)[C@H]4CC[C@]23CN1C`, the IC50 is > 20 µg/mL and the compound was classed as inactive.

In the case of `O=C(O)[C@@H]1[C@H]2C[C@H]3c4[nH]c5ccccc5c4CCN3C[C@@H]2CC[C@@H]1O`, the IC50 was > 20 µg/mL and the compound was called inactive.

Turning to `CCCCOc1cc(C(=O)NCCN(CC)CC)c2ccccc2n1`, the IC50 is > 20 µg/mL and the outcome was inactive.

Take `CCC(=O)OCC(=O)C1(OC(=O)CC)[C@H](C)C[C@H]2[C@H]3[C@H]([C@@H](O)C[C@@]21C)[C@@]1(C)C=CC(=O)C=C1C[C@H]3Cl` (stereo partly specified): the IC50 was > 20 µg/mL and the compound was classed as inactive.

On to `NC(N)=NC(N)=NCCc1ccccc1`, for which the IC50 was > 20 µg/mL and the compound was called inactive.

In the case of `CO[C@H]1C=C2CCN(C)[C@H]2C2c3cc4c(cc3C(=O)O[C@@H]21)OCO4` (stereo partly specified), the IC50 is > 20 µg/mL and the result was inactive.

On to `CN1CCC(=C2c3ccccc3CCc3sccc32)CC1`, for which the CC50 is > 6 µg/mL, the IC50 is > 20 µg/mL and the compound was classed as inactive.

`CN1CCC(=C2c3ccccc3Sc3ccccc32)CC1`: the IC50 is 18 µg/mL (≈ 61.5 µM) and the call was active.

As for `C[N+]1(C)CCC[C@H]1C(=O)[O-]`, the IC50 was > 20 µg/mL and the compound was called inactive.

As for `CC[C@H]1OC(=O)[C@H](C)[C@@H](O[C@H]2C[C@@](C)(OC)[C@@H](O)[C@H](C)O2)[C@H](C)[C@@H](O[C@@H]2O[C@H](C)C[C@H](N(C)C)[C@H]2O)[C@](C)(O)C[C@@H](C)C(=O)[C@H](C)[C@@H](O)[C@]1(C)O`, the IC50 came out at 1.7 µg/mL (≈ 2.32 µM) and the call was active.

With `C[C@H]1O[C@@H](OC2CC[C@]3(C=O)[C@H]4CC[C@]5(C)[C@@H](C6=CC(=O)OC6)CC[C@]5(O)[C@@H]4CC[C@]3(O)C2)C[C@H](O)[C@@H]1O` (stereo partly specified), the CC50 was determined as 2.54 µg/mL (≈ 4.75 µM), the IC50 was > 20 µg/mL and the call was inactive.

As to `CC[N+](CC)(CC(=O)Nc1c(C)cccc1C)Cc1ccccc1`, the IC50 is > 20 µg/mL and the compound was called inactive.

On to `CCC(=O)O[C@@H]1CC(=O)O[C@H](C)C/C=C/C=C/[C@@H](O)[C@H](C)C[C@H](CC=O)[C@H](O[C@@H]2O[C@H](C)[C@@H](O[C@H]3C[C@@](C)(O)[C@@H](OC(=O)CC)[C@H](C)O3)[C@H](N(C)C)[C@H]2O)[C@H]1OC`, for which the IC50 is > 20 µg/mL and the call was inactive.

Regarding `CCCNC(C)C(=O)Nc1c(C)csc1C(=O)OC` (stereo unspecified), the IC50 is > 20 µg/mL and the call was inactive.

With `COc1ccc(C(=O)c2ccccc2O)c(O)c1`, the IC50 is > 20 µg/mL and the compound was classed as inactive.

For `Cn1cc[nH]c1=S`, the IC50 was > 20 µg/mL and the compound was called inactive.

For the compound `CN1CCC(=C2c3ccccc3C=Cc3ccccc32)CC1`, the CC50 is > 6 µg/mL, the IC50 was > 18.3 µg/mL and the result was active.

Regarding `C/C=C(\C)C(=O)O[C@H]1[C@H](OC(C)=O)[C@@]2(CO)C(CC1(C)C)C1=CC[C@@H]3[C@@]4(C)CC[C@H](O[C@@H]5O[C@H](C(=O)O)[C@@H](O[C@@H]6O[C@H](CO)[C@@H](O)[C@H](O)[C@H]6O)[C@H](O)[C@H]5O[C@@H]5O[C@H](CO)[C@@H](O)[C@H](O)[C@H]5O)[C@](C)(CO)C4CC[C@@]3(C)[C@]1(C)C[C@H]2O` (stereo partly specified), the IC50 was > 20 µg/mL and the compound was called inactive.

On to `NCc1ccc(S(N)(=O)=O)cc1`, for which the IC50 was > 20 µg/mL and the outcome was inactive.

For `C=C1[C@@H](O)[C@]23C[C@@H]1[C@@H](O)C[C@H]2[C@@]12C4[C@@H]3C[C@@H]1[C@@](C)(CC[C@@H]2O)CN4CC`, the IC50 is > 20 µg/mL and the result was inactive.

Regarding `CO[C@H]1C[C@H](O[C@H]2[C@H](C)[C@@H](O[C@@H]3O[C@H](C)C[C@H](N(C)C)[C@H]3O)[C@@H](C)C[C@@]3(CO3)C(=O)[C@H](C)[C@@H](O)[C@@H](C)[C@@H](C)OC(=O)[C@@H]2C)O[C@@H](C)[C@@H]1O`, the IC50 is > 20 µg/mL and the compound was called inactive.

For the compound `COc1cnc(NS(=O)(=O)c2ccc(N)cc2)nc1`, the IC50 is > 20 µg/mL and the compound was classed as inactive.

As to `Cc1n[nH]c(=O)[nH]c1=O`, the IC50 is > 20 µg/mL and the result was inactive.

For orientation: IC50 means the concentration that inhibits the measured activity by half. What is called CC50 is the concentration at which the toxic effect on the cells reaches its halfway point.
